Legend:
Test in all cases: DAPPL (digital affinity profiling via proximity ligation, sequencing); 10 mM Tris-HCl pH 7.5, 50 mM NaCl, 1 mM DTT, 4% glycerol, room temperature, 30 min; GST-TFs on glutathione beads, 16-mer random dsDNA library, 0.1% formaldehyde crosslink after washing; high values mean tight binding
Settings in all cases: protein: recombinant; tags: N-terminal GST; dsDNA, one strand shown
FEV = target: T1, FEV (Homo sapiens, UniProt Q99581 1-238)
T1 sequence: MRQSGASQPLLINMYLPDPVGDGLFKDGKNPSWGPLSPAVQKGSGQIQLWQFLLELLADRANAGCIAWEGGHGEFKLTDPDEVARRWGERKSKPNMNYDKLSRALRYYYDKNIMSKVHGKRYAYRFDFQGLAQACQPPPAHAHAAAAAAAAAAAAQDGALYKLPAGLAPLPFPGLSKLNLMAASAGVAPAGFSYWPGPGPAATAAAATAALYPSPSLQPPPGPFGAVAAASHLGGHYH
Outline: (§1)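 After expression in yeast as GST fusions, human transcription factors were bound to glutathione beads, DNA-barcoded and mixed with a tag-only sample. The pools were incubated with 200 nmole of a 16-mer random double-stranded DNA library in Tris/NaCl/DTT/glycerol buffer (30 min, room temperature), washed and crosslinked with 0.1% formaldehyde. Proximity ligation with BsaI/T4 ligase ran for 1 h at 37 °C, before PCR amplification and sequencing on an Illumina NextSeq500. Binding signal is a hexamer's read frequency for a factor divided by its frequency for the tag-only sample.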

ETV5 = ETV5 (Homo sapiens, UniProt P41161 1-510)
Outline: as §1

SPIC = target: T2, SPIC (Homo sapiens, UniProt Q8N5J4 1-248)
T2 sequence: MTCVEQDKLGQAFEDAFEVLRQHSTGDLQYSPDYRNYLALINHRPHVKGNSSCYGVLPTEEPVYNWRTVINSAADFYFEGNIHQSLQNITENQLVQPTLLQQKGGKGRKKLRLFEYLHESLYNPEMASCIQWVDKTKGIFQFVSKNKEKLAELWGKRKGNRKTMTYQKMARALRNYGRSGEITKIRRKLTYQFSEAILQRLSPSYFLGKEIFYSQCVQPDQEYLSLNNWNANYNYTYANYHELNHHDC
Outline: as §1

ELF4 = ELF4 (Homo sapiens, UniProt Q99607 1-663)
Outline: as §1

ELK4 = target: T3, ELK4 (Homo sapiens, UniProt P28324-2 1-405)
T3 sequence: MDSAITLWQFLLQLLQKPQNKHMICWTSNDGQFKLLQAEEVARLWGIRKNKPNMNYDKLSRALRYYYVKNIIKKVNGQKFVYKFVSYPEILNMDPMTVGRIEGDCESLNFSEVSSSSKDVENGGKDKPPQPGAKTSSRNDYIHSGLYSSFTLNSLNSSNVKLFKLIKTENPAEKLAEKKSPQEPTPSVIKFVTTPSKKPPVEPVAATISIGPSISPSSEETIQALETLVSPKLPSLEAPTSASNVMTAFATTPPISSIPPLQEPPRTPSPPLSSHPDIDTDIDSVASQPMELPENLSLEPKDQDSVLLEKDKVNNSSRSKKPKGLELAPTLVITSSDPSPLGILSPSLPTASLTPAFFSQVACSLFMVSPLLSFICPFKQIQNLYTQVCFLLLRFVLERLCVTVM
Outline: as §1

ETV2 = target: T4, ETV2 (Homo sapiens, UniProt O00321 1-342)
T4 sequence: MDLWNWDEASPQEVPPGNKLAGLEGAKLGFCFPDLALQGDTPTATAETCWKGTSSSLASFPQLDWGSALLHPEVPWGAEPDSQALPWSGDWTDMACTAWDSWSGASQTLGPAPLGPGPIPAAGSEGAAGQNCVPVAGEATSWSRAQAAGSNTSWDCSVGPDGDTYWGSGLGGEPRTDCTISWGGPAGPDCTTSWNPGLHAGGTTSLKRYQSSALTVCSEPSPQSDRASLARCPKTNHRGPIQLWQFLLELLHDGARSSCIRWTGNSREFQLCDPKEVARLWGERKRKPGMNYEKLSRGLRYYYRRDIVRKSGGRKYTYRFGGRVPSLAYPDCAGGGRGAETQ
Outline: as §1

ELF3 = target: T5, ELF3 (Homo sapiens, UniProt P78545 1-371)
T5 sequence: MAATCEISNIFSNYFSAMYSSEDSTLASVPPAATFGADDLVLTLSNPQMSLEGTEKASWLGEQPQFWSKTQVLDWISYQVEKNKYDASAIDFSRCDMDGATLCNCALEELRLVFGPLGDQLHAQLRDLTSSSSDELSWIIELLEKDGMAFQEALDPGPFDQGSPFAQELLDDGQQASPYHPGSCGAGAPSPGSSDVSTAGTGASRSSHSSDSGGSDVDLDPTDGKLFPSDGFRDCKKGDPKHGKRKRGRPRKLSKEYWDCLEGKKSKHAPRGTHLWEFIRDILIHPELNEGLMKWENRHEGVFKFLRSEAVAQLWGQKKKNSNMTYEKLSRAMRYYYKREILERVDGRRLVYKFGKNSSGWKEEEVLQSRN
Outline: as §1

ETV1 = ETV1 (Homo sapiens, UniProt P50549 1-477)
Outline: as §1

ERF = target: T6, ERF (Homo sapiens, UniProt P50548 1-548)
T6 sequence: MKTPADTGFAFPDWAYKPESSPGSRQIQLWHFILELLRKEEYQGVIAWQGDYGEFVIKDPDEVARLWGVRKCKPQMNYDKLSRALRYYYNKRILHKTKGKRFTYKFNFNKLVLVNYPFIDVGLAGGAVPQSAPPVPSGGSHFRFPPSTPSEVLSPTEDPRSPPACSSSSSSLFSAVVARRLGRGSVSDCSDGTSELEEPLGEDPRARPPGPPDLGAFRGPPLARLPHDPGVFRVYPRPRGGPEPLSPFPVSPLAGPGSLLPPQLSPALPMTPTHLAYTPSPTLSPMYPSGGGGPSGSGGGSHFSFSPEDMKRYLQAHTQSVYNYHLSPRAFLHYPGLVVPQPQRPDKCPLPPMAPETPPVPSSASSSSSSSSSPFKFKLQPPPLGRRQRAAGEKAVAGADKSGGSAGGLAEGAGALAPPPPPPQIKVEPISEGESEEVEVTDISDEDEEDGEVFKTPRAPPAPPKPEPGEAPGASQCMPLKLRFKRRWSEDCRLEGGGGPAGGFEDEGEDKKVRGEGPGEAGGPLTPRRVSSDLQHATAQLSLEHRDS
Outline: as §1

ETV3L = target: T7, ETV3L (Homo sapiens, UniProt Q6ZN32 1-361)
T7 sequence: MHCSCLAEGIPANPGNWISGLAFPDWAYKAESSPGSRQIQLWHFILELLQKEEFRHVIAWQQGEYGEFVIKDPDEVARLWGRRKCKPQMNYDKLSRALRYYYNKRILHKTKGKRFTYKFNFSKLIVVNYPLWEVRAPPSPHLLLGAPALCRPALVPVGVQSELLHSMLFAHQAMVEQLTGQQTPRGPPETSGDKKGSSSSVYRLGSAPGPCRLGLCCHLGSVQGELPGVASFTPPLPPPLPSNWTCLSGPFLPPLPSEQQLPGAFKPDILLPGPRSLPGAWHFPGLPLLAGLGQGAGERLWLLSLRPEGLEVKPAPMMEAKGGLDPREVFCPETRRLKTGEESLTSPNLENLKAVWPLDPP
Outline: as §1

ETS2 = target: T8, ETS2 (Homo sapiens, UniProt P15036 1-469)
T8 sequence: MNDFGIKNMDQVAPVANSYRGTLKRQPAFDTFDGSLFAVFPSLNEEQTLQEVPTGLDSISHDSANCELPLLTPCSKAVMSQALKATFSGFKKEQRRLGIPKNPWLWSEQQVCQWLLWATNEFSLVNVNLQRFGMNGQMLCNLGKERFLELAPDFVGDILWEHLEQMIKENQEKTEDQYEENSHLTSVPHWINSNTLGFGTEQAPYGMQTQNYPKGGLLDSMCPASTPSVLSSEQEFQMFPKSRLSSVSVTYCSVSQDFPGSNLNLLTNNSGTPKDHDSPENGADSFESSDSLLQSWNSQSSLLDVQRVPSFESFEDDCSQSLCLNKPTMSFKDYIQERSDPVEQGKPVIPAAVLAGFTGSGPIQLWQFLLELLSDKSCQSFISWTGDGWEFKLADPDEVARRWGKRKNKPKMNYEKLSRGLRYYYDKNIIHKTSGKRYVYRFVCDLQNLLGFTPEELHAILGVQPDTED
Outline: as §1

SPDEF = target: T9, SPDEF (Homo sapiens, UniProt O95238 1-335)
T9 sequence: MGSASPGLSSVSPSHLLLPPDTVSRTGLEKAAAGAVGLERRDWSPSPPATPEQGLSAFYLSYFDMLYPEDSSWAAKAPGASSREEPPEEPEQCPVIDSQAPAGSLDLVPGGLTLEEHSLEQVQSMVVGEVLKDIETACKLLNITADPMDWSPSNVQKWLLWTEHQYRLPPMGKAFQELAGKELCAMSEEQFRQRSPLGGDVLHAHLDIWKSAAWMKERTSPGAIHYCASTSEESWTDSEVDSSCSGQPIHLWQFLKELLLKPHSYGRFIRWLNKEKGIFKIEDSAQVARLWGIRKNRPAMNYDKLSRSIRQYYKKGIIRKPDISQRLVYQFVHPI
Outline: as §1

ELF5 = target: T10, ELF5 (Homo sapiens, UniProt Q9UKW6-2 1-255)
T10 sequence: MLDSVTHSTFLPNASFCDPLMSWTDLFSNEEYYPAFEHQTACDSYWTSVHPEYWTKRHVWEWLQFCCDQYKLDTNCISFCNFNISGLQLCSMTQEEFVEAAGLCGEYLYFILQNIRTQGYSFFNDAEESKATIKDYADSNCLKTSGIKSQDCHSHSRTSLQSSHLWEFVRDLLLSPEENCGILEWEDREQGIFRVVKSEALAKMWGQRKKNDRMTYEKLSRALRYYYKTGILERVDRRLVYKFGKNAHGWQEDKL
Outline: as §1

ETV3 = target: T11, ETV3 (Homo sapiens, UniProt P41162-2 1-143)
T11 sequence: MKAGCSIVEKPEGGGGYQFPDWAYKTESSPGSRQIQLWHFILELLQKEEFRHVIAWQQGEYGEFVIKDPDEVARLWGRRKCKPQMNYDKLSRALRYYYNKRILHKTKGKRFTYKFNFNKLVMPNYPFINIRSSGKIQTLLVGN
Outline: as §1

ETV6 = ETV6 (Homo sapiens, UniProt P41212 1-452)
Outline: as §1

ETV6, sequence (P41212 whole entry): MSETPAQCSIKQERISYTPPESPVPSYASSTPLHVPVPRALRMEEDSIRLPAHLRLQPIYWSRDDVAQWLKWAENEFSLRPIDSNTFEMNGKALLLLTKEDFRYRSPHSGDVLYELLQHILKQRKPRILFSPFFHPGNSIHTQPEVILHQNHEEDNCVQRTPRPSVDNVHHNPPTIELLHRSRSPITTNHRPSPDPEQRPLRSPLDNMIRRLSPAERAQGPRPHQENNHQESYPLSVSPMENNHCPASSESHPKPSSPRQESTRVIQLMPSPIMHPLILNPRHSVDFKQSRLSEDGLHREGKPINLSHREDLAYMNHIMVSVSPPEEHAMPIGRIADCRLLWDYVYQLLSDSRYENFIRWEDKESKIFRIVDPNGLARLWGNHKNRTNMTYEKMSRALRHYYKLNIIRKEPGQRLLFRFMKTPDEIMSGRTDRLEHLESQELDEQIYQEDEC
ETV5, sequence (P41161 whole entry): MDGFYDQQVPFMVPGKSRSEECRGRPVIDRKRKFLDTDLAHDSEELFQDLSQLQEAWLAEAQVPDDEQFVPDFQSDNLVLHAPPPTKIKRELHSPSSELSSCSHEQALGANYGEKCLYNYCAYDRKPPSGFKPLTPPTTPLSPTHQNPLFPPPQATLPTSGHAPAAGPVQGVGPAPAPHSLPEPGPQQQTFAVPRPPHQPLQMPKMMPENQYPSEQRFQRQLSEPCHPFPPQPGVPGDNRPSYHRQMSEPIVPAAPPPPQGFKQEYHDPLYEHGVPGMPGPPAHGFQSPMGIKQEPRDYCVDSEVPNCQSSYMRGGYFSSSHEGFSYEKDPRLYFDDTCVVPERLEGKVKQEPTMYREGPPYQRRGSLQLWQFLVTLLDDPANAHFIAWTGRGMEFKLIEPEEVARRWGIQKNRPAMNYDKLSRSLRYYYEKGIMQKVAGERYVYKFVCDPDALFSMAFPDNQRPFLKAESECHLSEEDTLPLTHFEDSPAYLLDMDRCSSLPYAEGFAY
ELF4, sequence (Q99607 whole entry): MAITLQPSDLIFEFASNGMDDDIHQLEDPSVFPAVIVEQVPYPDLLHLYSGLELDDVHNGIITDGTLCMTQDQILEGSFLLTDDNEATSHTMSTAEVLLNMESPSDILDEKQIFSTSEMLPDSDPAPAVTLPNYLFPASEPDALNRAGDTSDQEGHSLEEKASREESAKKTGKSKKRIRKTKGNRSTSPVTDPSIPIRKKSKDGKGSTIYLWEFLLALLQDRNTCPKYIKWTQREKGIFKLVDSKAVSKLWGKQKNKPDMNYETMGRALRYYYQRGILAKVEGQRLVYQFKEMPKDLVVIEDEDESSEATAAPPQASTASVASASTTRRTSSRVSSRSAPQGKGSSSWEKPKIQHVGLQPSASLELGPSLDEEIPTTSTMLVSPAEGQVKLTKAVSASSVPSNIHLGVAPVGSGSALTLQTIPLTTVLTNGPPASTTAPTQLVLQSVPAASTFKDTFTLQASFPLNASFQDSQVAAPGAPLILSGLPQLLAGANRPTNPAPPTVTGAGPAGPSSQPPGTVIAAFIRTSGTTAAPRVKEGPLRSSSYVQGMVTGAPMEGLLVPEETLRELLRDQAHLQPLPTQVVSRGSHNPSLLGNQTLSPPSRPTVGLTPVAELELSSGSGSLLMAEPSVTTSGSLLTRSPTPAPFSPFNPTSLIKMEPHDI
ETV1, sequence (P50549 whole entry): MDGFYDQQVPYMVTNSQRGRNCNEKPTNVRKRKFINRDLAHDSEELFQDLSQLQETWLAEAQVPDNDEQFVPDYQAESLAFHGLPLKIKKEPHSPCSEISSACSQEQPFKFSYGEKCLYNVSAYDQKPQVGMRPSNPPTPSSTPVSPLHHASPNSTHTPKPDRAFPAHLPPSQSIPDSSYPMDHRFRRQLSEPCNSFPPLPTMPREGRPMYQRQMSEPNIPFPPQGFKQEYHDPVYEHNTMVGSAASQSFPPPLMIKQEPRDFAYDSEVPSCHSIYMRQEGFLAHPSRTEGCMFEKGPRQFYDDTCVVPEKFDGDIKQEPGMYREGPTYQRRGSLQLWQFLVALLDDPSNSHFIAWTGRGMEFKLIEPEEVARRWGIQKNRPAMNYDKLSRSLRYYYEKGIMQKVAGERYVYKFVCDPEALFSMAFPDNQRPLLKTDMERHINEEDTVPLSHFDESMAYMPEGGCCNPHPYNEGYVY

Sequence: GATACG
- binding signal (FEV): 1.08 fold enrichment (6-mer frequency, TF over GST control)
- binding signal (ETV5): 1.1 fold enrichment (6-mer frequency, TF over GST control)
- binding signal (SPIC): 1.2 fold enrichment (6-mer frequency, TF over GST control)
- binding signal (ELF4): 1.07 fold enrichment (6-mer frequency, TF over GST control)
- binding signal (ELK4): 1.13 fold enrichment (6-mer frequency, TF over GST control)
- binding signal (ETV2): 1.06 fold enrichment (6-mer frequency, TF over GST control)
- binding signal (ELF3): 1.09 fold enrichment (6-mer frequency, TF over GST control)
- binding signal (ETV1): 1.1 fold enrichment (6-mer frequency, TF over GST control)
- binding signal (ERF): 1.12 fold enrichment (6-mer frequency, TF over GST control)
- binding signal (ETV3L): 1.1 fold enrichment (6-mer frequency, TF over GST control)
- binding signal (ETS2): 1.11 fold enrichment (6-mer frequency, TF over GST control)
- binding signal (SPDEF): 1.35 fold enrichment (6-mer frequency, TF over GST control)
- binding signal (ELF5): 1.1 fold enrichment (6-mer frequency, TF over GST control)
- binding signal (ETV3): 1.12 fold enrichment (6-mer frequency, TF over GST control)
- binding signal (ETV6): 1.09 fold enrichment (6-mer frequency, TF over GST control)

Sequence: CTCAGG
- binding signal (FEV): 1.09 fold enrichment (6-mer frequency, TF over GST control)
- binding signal (ETV5): 1.06 fold enrichment (6-mer frequency, TF over GST control)
- binding signal (SPIC): 1.06 fold enrichment (6-mer frequency, TF over GST control)
- binding signal (ELF4): 1.07 fold enrichment (6-mer frequency, TF over GST control)
- binding signal (ELK4): 1.05 fold enrichment (6-mer frequency, TF over GST control)
- binding signal (ETV2): 1.12 fold enrichment (6-mer frequency, TF over GST control)
- binding signal (ELF3): 1.15 fold enrichment (6-mer frequency, TF over GST control)
- binding signal (ERF): 1.02 fold enrichment (6-mer frequency, TF over GST control)
- binding signal (ETS2): 1.12 fold enrichment (6-mer frequency, TF over GST control)
- binding signal (SPDEF): 1 fold enrichment (6-mer frequency, TF over GST control)
- binding signal (ELF5): 1.04 fold enrichment (6-mer frequency, TF over GST control)
- binding signal (ETV3): 1.01 fold enrichment (6-mer frequency, TF over GST control)
- binding signal (ETV6): 1.08 fold enrichment (6-mer frequency, TF over GST control)

From article PMC7862700, “An all-to-all approach to the identification of sequence-specific readers for epigenetic DNA modifications on cytosine”
